This is an account of results in PubChem BioAssay (Tox21).

Assay [1] in a line: A CellTox Green Cytotoxicity Assay to monitor cytotoxicity in HEK293 cells - 32 hour (AID 1224881). Note: nearly all actives have a fitted effect of over 40% in size. In a few lines:
(§1)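 Fluorescence from a DNA-binding dye excluded by viable cells was measured repeatedly in the same HEK293 wells (600 cells/well) during continuous compound exposure at 37 C. Each assay gives one read point: 0, 8, 16, 24, 32 or 40 h.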

The nature of assay [2]: A CellTox Green Cytotoxicity Assay to monitor cytotoxicity in HepG2 cells - 0 hour (AID 1224882). Note: nearly all actives have a fitted effect of over 35% in size. In a few lines: (§2)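 Real-time cytotoxicity: fluorescence of a cell-impermeant cyanine dye binding DNA of dead HepG2 cells, measured repeatedly (0–40 h) during compound exposure at 37 C. Cells seeded 600/well with reagent, dosed after 5 h.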
The nature of assay [3]: A CellTox Green Cytotoxicity Assay to monitor cytotoxicity in HepG2 cells - 32 hour (AID 1224883). Note: nearly all actives have a fitted effect of over 50% in size. In a few lines: as §2
Assay [4] is described as follows: A CellTox Green Cytotoxicity Assay to monitor cytotoxicity in HEK293 cells - 8 hour (AID 1224884). Note: nearly all actives have a fitted effect of over 35% in size. In a few lines: as §1
A short description of assay [5]: qHTS RealTime-Glo MT Cell Viability Assay in HepG2 cells - 16 hour (AID 1224885). Note: nearly all actives have a fitted effect of over 50% in size. Put shortly: (§3)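 Tox21 10K library screened in qHTS format on HepG2 cells carrying RealTime-Glo reagents. Compounds were added after a 5 h preincubation, and the luminescent signal from continuous culture was measured repeatedly during 40 h treatment.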
A short description of assay [6]: qHTS RealTime-Glo MT Cell Viability Assay in HEK293 cells - 24 hour (AID 1224886). Note: top concentration of the series differs between compounds; nearly all actives have a fitted effect of over 50% in size. In a few lines:
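Luminescence generated by NanoLuc from substrate produced by living HEK293 cells served as the viability signal. Each value reflects the reading at its stated time point during continuous 40 h compound exposure at 37 C.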
(In general: qHTS replaces the single test concentration by a dilution series.)

Assay [7] in a line: qHTS RealTime-Glo MT Cell Viability Assay in HEK293 cells - 8 hour (AID 1224887). Note: top concentration of the series differs between compounds; nearly all actives have a fitted effect of over 50% in size. Put shortly:
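Luminescence, which tracks viable cell number through reduction of the prosubstrate to a NanoLuc substrate, was read over continuous 37 C culture. Cells (600/well) were premixed with reagent and rested 5 h before 23 nL of compound in DMSO was pinned.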

A short description of assay [8]: A CellTox Green Cytotoxicity Assay to monitor cytotoxicity in HEK293 cells - 16 hour (AID 1224888). Note: nearly all actives have a fitted effect of over 35% in size. In a few lines: as §1
Assay [9] is described as follows: qHTS RealTime-Glo MT Cell Viability Assay in HepG2 cells - 0 hour (AID 1224889). Note: nearly all actives have a fitted effect of over 50% in size. Note: potency is the fitted concentration of half-maximal effect. In a few lines:
as §3

The nature of assay [10]: A CellTox Green Cytotoxicity Assay to monitor cytotoxicity in HepG2 cells - 8 hour (AID 1224890). Note: nearly all actives have a fitted effect of over 45% in size. In a few lines:
as §2

Assay [11] can be described thus: qHTS assay to identify small molecule antagonists of the estrogen receptor alpha (ER-alpha) signaling pathway using the BG1 cell line in the presence of 0.1 nM 17-beta-estradiol - cell viability counter screen (AID 1259241). Note: nearly all actives have a fitted effect of over 40% in size. Put shortly:
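CellTiter-Fluor read (30 min, 37C) on ER-alpha/ERE-luc VM7Luc4E2 cells; 22 hr compound treatment; agonist 0.1 nM E2 final; same-well multiplex.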

A short description of assay [12]: qHTS assay to identify small molecule antagonists of the androgen receptor (AR) signaling pathway using the MDA cell line in the presence of 0.5 nM R1881 - cell viability counter screen (AID 1259242). Note: nearly all actives have a fitted effect of over 45% in size. Put shortly:
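Live-cell protease activity was measured by CellTiter-Fluor fluorescence after 30 min. Before that, MDA-kb2 MMTV-luciferase cells had 16 hr at 37C without CO2, exposed to test compounds and 0.5 nM R1881 final.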

In assay [13] the target is Estrogen receptor (Homo sapiens) (UniProt P03372). The assay is described as follows: qHTS assay to identify small molecule antagonists of the estrogen receptor alpha (ER-alpha) signaling pathway using the BG1 cell line in the presence of 0.1 nM 17-beta-estradiol (AID 1259244). Note: nearly all actives have a fitted effect of over 50% in size. Put shortly: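 Luciferase luminescence (ONE-Glo, 30 min at room temperature) was read after 22 hr at 37C exposure to compounds plus 17beta-estradiol at 0.1 nM final. Cells were VM7Luc4E2 with endogenous ER-alpha and an ERE-driven luciferase, pre-cultured 5 days in hormone-depleted medium.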

Assay [14] can be described thus: qHTS assay to identify small molecule HDAC inhibitors (AID 1259364). Note: top concentration of the series differs between compounds; nearly all actives have a fitted effect of over 45% in size. In a few lines: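 Luminescence read after 30 min room-temperature HDAC-Glo incubation measures cellular class I/II HDAC activity. Compounds were applied for 2 hr at 37 C to HCT-116 wild-type cells seeded the day before.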
A short description of assay [15]: qHTS assay to identify small molecule HDAC inhibitors - cell viability counter screen (AID 1259365). In a few lines:
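To flag cytotoxic hits, 1,500 wild-type HCT-116 cells per well, plated the day before, receive test compounds for 2hr at 37 C before CellTiter-Glo reagent and a luminescence read.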

Assay [16] is described as follows: qHTS assay to identify small molecule agonists of the sonic hedgehog signaling (Shh) pathway - cell viability counter screen (AID 1259366). Note: nearly all actives have a fitted effect of over 50% in size. In a few lines:
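Fluorescence from CellTiter-Fluor reports live cells in this counter screen. NIH/3T3-derived Gli1-Luc reporter cells receive test compounds for 24hr at 37C; reagent goes in at 23hr.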

Assay [17] in a line: qHTS assay to identify small molecule antagonists of the sonic hedgehog signaling (Shh) pathway - cell viability counter screen (AID 1259367). Note: nearly all actives have a fitted effect of over 55% in size. In a few lines:
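CellTiter-Fluor signal in conditioned medium-stimulated 3T3 Gli1-Luc cells, 23 hr compound exposure, 37C.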

A short description of assay [18]: qHTS assay to identify small molecule agonists of the sonic hedgehog signaling (Shh) pathway (AID 1259368; calls by dose curve;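 note: NIH/3T3-derived 3T3Gli1-Luc cells carrying a stable Gli1-driven firefly luciferase reporter; series mostly up to about 92 µM; nearly all actives have a fitted effect of over 15% in size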). Put shortly:
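Luminescence was read after 30 min at room temperature with luciferase reagent. Before that, 3T3Gli1-Luc cells (NIH/3T3 clone, stable Gli1-Luc reporter; 2,000/well) were exposed to compounds for 24 hr at 37C, 5% CO2, compounds being added 4 hr post-plating.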

Assay [19] can be described thus: qHTS assay to identify small molecule phospholipidosis (PLD) inducers (AID 1259344; active = well fitted curve in the direction sought with a large enough effect; an effect the other way counts as inactive or inconclusive). In a few lines:
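Accumulated phospholipid, stained red by LipidTOX during 24 h compound treatment of HepG2 cells at 37 C, is quantified from images as pit number and intensity, normalised per cell using Hoechst-stained nuclei.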

A number with no mark means an inactive call. Results filed as inconclusive are left out. Active and inactive are the calls of the source. Unless noted, calls come from the whole dose curve; as a rule, active = well fitted curve in the direction sought with a large enough effect in the repeat runs; inconclusive = weak or mixed curves; inactive = no such curve, though single readings can be large; an effect the other way counts as inactive or inconclusive.
% is set by controls: 0 for no effect and ±100 for the full control effect.

Estrogen receptor (Homo sapiens), sequence (P03372 whole entry, looked up): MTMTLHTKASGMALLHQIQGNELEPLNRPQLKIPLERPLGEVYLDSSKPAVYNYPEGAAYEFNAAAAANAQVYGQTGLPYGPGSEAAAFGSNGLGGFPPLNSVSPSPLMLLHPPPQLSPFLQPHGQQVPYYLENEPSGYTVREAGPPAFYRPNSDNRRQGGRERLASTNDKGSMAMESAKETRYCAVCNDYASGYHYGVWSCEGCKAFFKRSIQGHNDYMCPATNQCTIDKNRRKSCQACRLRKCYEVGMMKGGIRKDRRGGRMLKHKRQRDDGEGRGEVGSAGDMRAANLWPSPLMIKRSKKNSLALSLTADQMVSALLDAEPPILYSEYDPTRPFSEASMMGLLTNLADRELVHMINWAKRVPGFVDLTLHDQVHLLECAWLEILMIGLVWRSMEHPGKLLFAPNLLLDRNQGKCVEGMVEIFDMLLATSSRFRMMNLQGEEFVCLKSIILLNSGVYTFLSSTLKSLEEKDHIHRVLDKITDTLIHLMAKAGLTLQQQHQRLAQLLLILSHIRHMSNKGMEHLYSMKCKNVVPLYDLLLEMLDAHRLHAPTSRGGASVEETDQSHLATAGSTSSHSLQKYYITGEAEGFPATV

For the compound `O=C(NS(=O)(=O)/C=C/c1cccs1)c1ccc(F)cc1Br`, the Potency result in assay [1], in [2], in [3], in assay [4], in [5] and in assay [6] was “inactive” each time. In addition, the Potency result in assay [7], in assay [8], in assay [10], in assay [11], in assay [12] and in [13] was “inactive” each time. Also, the Potency result in assay [14], in assay [16] and in assay [17] was “inactive” throughout. The Potency in assay [9] is 15.5 µM (active). The compound was classed as inactive in assay [15] and in assay [18].

In the case of `CC1=CC(=O)/C(=C(/C)O)C(=O)O1`, the Potency entry in assay [1], in assay [2], in assay [3], in assay [4], in assay [5] and in assay [6] was “inactive” in each case. Besides, the Potency entry in [7], in assay [8], in assay [9], in [10], in assay [11] and in assay [12] was “inactive” each time. Also, the Potency result in assay [13], in assay [14], in assay [16] and in assay [17] was “inactive” throughout. In addition, the outcome in [15] and in assay [18] was inactive.

For the compound `CC(=O)OC/C=C/c1ccccc1`, the Potency result in assay [1], in assay [2], in assay [3], in assay [4], in [5] and in [6] was “inactive” in each case. Also, the Potency result in assay [7], in assay [8], in assay [9], in assay [10], in [11] and in assay [12] was “inactive” in each case. Also, the Potency entry in assay [14], in assay [16] and in assay [17] was “inactive” throughout. Further, the compound was called inactive in [15] and in assay [18].

On to `N=C(N=C(N)N)N1CCOCC1`, for which the Potency entry in assay [1], in assay [2], in [3], in assay [4], in assay [5] and in assay [6] was “inactive” in each case. In addition, the Potency result in assay [7], in assay [8], in assay [9], in assay [11], in assay [12] and in assay [13] was “inactive” in each case. The Potency entry in assay [19], in assay [14], in assay [16] and in [17] was “inactive” each time. For the same compound, the compound was called inactive in assay [15] and in [18].

For the compound `CC(=O)OCCc1ccccc1`, the Potency entry in assay [1], in assay [2], in assay [3], in assay [4], in [5] and in [6] was “inactive” in each case. Moreover, the Potency entry in [7], in assay [8], in [9], in [10], in assay [11] and in assay [12] was “inactive” each time. Further, the Potency entry in assay [13], in assay [14] and in [16] was “inactive” each time. Further, the compound was classed as inactive in [15] and in assay [18].

Regarding `CC(C)(C)c1ccc(S)cc1`, the Potency result in [1], in [2], in assay [3], in assay [4], in assay [5] and in assay [6] was “inactive” in each case. The Potency entry in [7], in assay [8], in assay [9], in [10], in assay [11] and in assay [12] was “inactive” each time. Also, the Potency result in assay [13], in assay [14], in [16] and in assay [17] was “inactive” each time. Also, the compound was called inactive in [15] and in [18].

On to `CCN(CCO)CCCC(C)Nc1ccnc2cc(Cl)ccc12` (stereo not drawn), for which the cytotoxicity increase was -1.54% [at 6.97 µM] in assay [1], 10.8% [at 6.97 µM] in [3], 0.302% [at 6.97 µM] in [4] and 17.5% [at 6.97 µM] in [10]. For the same compound, in assay [2], the cytotoxicity is 10% [at 6.97 µM]. In addition, the activity change, negative = cytotoxic in [5] was 4.27% [at 6.97 µM]. Also, the activity change, negative = cytotoxicity is -0.518% [at 6.97 µM] in assay [6], 0.498% [at 6.97 µM] in assay [7], 5.1% [at 6.97 µM] in [9] and -6.05% [at 8.39 µM] in assay [11]. Moreover, the activity change was -1.57% [at 6.97 µM, stronger effect = higher value] in assay [8] and 0.0324% [at 8.39 µM] in assay [18]. Besides, the viability change, negative = cytotoxic in assay [12] is -0.563% [at 8.39 µM]; in assay [16], -3.56% [at 8.39 µM]; in assay [17], 1.32% [at 8.39 µM]. For the same compound, the Potency result in [19] is “inactive”. Besides, the activity change, negative = inhibition in assay [14] was 16.3% [at 8.39 µM].
